Results published in PubChem BioAssay (Tox21).
Where “and” joins values, the source holds several entries; their conditions need not be identical. Equal entries are not always repeated. Records with an inconclusive call do not appear. Entries that show only a call come without a potency. Some structures have more than one record in an assay (separate samples or runs), and their calls can disagree. Calls of active or inactive are those of the source. Unless noted, the call rests on the fitted dose curve; in most records, active means well fitted curve in the direction sought with a large enough effect in the repeat runs; inconclusive means weak or mixed curves; inactive means no such curve, though single readings can be large; an effect the other way counts as inactive or inconclusive.

How the values were obtained:
[1] = qHTS assay to identify aromatase inhibitors - cell viability counter screen (AID 743084);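 further: cells stimulated with testosterone during compound exposure; nearly all actives have a fitted effect of over 55% in size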; further: potency means the concentration at half of the fitted maximal effect
[2] = target: Aryl hydrocarbon receptor (Homo sapiens) (UniProt P35869); assay: qHTS assay to identify small molecule that activate the aryl hydrocarbon receptor (AhR) signaling pathway (AID 743085); further: nearly all actives have a fitted effect of over 15% in size; further: potency means the concentration at half of the fitted maximal effect;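 on activation: HG2L7.5c1 human HepG2 liver cells with stably integrated DRE-driven firefly reporter; series mostly up to about 70 µM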
Chain of Aryl hydrocarbon receptor (Homo sapiens) (P35869 whole entry, looked up): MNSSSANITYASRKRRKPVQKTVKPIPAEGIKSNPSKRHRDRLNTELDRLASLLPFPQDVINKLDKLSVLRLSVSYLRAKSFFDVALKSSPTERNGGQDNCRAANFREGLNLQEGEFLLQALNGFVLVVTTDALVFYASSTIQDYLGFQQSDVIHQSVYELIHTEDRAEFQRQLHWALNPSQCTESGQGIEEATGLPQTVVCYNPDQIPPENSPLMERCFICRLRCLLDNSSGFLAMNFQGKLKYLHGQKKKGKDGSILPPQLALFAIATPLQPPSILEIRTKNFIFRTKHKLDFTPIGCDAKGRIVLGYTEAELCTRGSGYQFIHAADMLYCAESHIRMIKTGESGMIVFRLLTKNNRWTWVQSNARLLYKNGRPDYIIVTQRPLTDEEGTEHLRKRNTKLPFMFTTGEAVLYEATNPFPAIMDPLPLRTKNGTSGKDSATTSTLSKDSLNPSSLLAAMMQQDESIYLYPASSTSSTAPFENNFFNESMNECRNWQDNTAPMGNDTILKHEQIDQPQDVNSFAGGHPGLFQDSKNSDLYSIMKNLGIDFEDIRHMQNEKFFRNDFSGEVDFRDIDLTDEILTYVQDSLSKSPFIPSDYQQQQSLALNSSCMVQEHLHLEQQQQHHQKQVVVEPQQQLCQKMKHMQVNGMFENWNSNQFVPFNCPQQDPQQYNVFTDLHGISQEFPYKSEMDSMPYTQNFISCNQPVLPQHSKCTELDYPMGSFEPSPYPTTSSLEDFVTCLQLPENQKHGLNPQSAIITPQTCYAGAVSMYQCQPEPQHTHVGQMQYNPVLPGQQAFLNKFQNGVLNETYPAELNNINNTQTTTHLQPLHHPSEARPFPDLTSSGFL
How it was run: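 Luminescence read-out: ONE-Glo reagent, 30 min at room temperature, in HG2L7.5c1 HepG2 reporter cells treated 24 h at 37C. Viability was measured beforehand by CellTiter-Fluor fluorescence after 30 min at 37C.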

[3] = qHTS assay to identify small molecule that activate the aryl hydrocarbon receptor (AhR) signaling pathway - cell viability counter screen (AID 743086); further: nearly all actives have a fitted effect of over 45% in size; further: potency means the concentration at half of the fitted maximal effect
How it was run: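 Cytotoxicity counter screen: CellTiter-Fluor signal (30 min, 37 C) in 4000 HepG2 cells/well carrying the DRE-luciferase reporter, following 24 h compound exposure at 37 C.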

[4] = target: Peroxisome proliferator-activated receptor gamma (Homo sapiens) (UniProt P37231); assay: qHTS assay to identify small molecule agonists of the peroxisome proliferator-activated receptor gamma (PPARg) signaling pathway (AID 743094; active means well fitted activation curve with a large enough effect in the signal ratio in the repeat runs, not every such curve was filed as active; the % refers to the signal ratio)
Chain of Peroxisome proliferator-activated receptor gamma (Homo sapiens) (P37231 whole entry, looked up): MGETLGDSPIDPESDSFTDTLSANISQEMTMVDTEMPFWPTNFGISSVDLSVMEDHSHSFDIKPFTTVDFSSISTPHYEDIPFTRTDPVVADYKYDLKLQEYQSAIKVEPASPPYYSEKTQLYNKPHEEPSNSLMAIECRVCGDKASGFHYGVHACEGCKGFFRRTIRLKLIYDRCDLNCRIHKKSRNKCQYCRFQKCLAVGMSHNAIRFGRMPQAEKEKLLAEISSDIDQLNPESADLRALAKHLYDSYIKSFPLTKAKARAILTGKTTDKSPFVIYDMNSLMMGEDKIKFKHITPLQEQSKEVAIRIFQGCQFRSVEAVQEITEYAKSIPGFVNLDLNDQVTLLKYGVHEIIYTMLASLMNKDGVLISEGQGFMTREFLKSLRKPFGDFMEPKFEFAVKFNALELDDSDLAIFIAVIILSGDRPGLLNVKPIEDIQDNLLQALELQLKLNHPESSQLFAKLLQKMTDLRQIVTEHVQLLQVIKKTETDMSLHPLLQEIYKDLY
How it was run: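 Reporter activation was scored by fluorescence of cleaved LiveBLAzer B/G substrate (1 h, room temperature) in PPARg-bla HEK293H cells previously treated 17 h at 37C with DMSO-dissolved compounds.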

[5] = qHTS assay to identify small molecule antagonists of the peroxisome proliferator-activated receptor gamma (PPARg) signaling pathway - cell viability counter screen (AID 743194); settings: Potency: co-treated with 50 nM rosiglitazone; further: nearly all actives have a fitted effect of over 55% in size; further: potency means the concentration at half of the fitted maximal effect
How it was run: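 Viability was measured as CellTiter-Glo luminescence in GeneBLAzer PPARg UAS-bla HEK293H cells. These cells had been exposed 17 h at 37 C to compounds together with rosiglitazone at 50 nM final, with the beta-lactamase readout taken in the same wells.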

[6] = qHTS assay for small molecule agonists of the antioxidant response element (ARE) signaling pathway - cell viability counter screen (AID 743203; calls by dose curve; further: nearly all actives have a fitted effect of over 55% in size; further: potency means the concentration at half of the fitted maximal effect)
How it was run: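 Viability counter screen: stably transfected ARE-bla HepG2 line, 16 hrs compound exposure at 37C/5% CO2, ATP-based CellTiter-Glo luminescence measured in the reporter wells.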

[7] = qHTS assay for small molecule activators of the heat shock response signaling pathway - cell viability counter screen (AID 743209); further: nearly all actives have a fitted effect of over 50% in size
How it was run: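 Viability of HSE-bla HeLa cells is measured with CellTiter-Glo in the wells already used for the reporter read. Compound exposure lasts 5 h at 37 C, and luminescence is read after 30 min at room temperature.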

[8] = qHTS assay for small molecule activators of the heat shock response signaling pathway (AID 743210; active means well fitted activation curve with a large enough effect in the signal ratio in the repeat runs, with a control signal flat, not every such curve was filed as active; the % refers to the signal ratio; further: series mostly up to about 63 µM)
How it was run: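 Compound exposure lasted 5 h at 37 C in HeLa cells carrying a heat-shock-element-driven beta-lactamase reporter. Read-out: fluorescence intensity after 2.5 h room-temperature loading with LiveBLAzer B/G FRET substrate.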

[9] = qHTS assay to identify small molecule antagonists of the peroxisome proliferator-activated receptor delta (PPARd) signaling pathway - cell viability counter screen (AID 743213); further: nearly all actives have a fitted effect of over 50% in size
How it was run: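 HEK293H cells with the PPARd UAS-bla reporter, co-treated 17 h at 37 C with compounds and L165041 (300 nM final), were lysed with CellTiter-Glo. Luminescence indicated viable cell content.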

[10] = qHTS assay to identify small molecule antagonists of the farnesoid-X-receptor (FXR) signaling pathway - cell viability counter screen (AID 743221; active means well fitted cell-killing curve with a large enough effect in the repeat runs, not every such curve was filed as active; further: nearly all actives have a fitted effect of over 50% in size; further: potency means the concentration at half of the fitted maximal effect)
How it was run: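 HEK 293T FXR-bla cells, 5 h pre-incubation; compound + CDCA 50 uM final, 16 h, 37 C; beta-lactamase FRET read first, then CellTiter-Glo luminescence, 30 min RT.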

[11] = target: Peroxisome proliferator-activated receptor delta (Homo sapiens) (UniProt Q03181); assay: qHTS assay to identify small molecule agonists of the peroxisome proliferator-activated receptor delta (PPARd) signaling pathway (AID 743212; calls by dose curve)
Chain of Peroxisome proliferator-activated receptor delta (Homo sapiens) (Q03181 whole entry, looked up): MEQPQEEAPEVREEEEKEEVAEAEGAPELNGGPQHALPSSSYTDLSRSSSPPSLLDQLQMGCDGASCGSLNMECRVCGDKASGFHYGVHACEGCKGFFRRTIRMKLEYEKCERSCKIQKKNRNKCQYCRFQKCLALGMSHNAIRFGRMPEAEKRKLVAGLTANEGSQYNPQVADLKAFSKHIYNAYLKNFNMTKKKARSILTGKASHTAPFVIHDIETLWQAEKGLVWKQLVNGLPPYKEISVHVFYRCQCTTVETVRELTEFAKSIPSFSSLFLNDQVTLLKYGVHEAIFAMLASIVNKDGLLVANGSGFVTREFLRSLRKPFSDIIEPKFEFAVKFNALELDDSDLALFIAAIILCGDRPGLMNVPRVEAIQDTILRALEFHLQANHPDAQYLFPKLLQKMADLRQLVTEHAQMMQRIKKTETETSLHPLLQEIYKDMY
How it was run: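 Beta-lactamase reporter readout: a ratiometric FRET signal from the LiveBLAzer substrate after 2 h at room temperature. Compound exposure at 37 °C in PPARδ-bla HEK293H cells driven by an upstream activator sequence.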

[12] = qHTS assay to identify small molecule agonists of the farnesoid-X-receptor (FXR) signaling pathway - cell viability counter screen (AID 743218); further: nearly all actives have a fitted effect of over 45% in size; further: potency means the concentration at half of the fitted maximal effect
How it was run: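 Viability of FXR-bla HEK 293T cells is measured by ATP-based CellTiter-Glo luminescence following 16 h compound treatment at 37 C and a prior 2 h room-temperature beta-lactamase substrate step.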

[13] = target: Vitamin D3 receptor (Homo sapiens) (UniProt P11473); assay: qHTS assay to identify small molecule agonists of the vitamin D receptor (VDR) signaling pathway (AID 743222; calls by dose curve)
Chain of Vitamin D3 receptor (Homo sapiens) (P11473 whole entry, looked up): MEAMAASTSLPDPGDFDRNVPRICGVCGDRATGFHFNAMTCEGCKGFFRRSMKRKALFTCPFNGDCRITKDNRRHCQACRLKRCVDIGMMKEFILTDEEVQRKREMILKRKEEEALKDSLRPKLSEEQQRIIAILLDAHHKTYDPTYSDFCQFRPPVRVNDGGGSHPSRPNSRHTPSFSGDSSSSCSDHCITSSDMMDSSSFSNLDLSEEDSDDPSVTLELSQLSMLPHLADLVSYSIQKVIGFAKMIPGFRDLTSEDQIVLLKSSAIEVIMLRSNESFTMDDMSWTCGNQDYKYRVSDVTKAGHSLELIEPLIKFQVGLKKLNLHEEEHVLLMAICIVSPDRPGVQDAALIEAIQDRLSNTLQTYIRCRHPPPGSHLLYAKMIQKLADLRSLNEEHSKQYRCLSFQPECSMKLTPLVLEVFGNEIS
How it was run: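 Fluorescence from cleaved LiveBLAzer B/G FRET substrate served as readout. VDR-bla cells had been treated 16 h at 37C with test compounds in DMSO, following a 4 h settling period, and substrate was loaded for 2 h at RT.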

[14] = target: Vitamin D3 receptor (Homo sapiens) (UniProt P11473); assay: qHTS assay to identify small molecule antagonists of the vitamin D receptor (VDR) signaling pathway (AID 743223; active means well fitted inhibition curve with a large enough effect in the signal ratio in the repeat runs, not every such curve was filed as active; the % refers to the signal ratio)
How it was run: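 Beta-lactamase reporter read-out: FRET substrate fluorescence after 2 h at room temperature, following 16 h exposure of VDR-bla cells to test compound plus 3 nM (final) 1alpha,25-dihydroxyvitamin D3 agonist at 37C.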

[15] = qHTS assay for small molecule agonists of the antioxidant response element (ARE) signaling pathway (AID 743202; active means well fitted activation curve with a large enough effect in the signal ratio in the repeat runs, not every such curve was filed as active; the % refers to the signal ratio; further: potency means the concentration at half of the fitted maximal effect)
How it was run: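 After 16 hours of compound treatment at 37 C, HepG2 cells with a stably integrated ARE-driven beta-lactamase reporter were loaded 2 hours at room temperature with LiveBLAzer B/G FRET substrate and fluorescence intensity measured.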

[16] = target: Peroxisome proliferator-activated receptor delta (Homo sapiens) (UniProt Q03181); assay: qHTS assay to identify small molecule antagonists of the peroxisome proliferator-activated receptor delta (PPARd) signaling pathway (AID 743215; active means well fitted inhibition curve with a large enough effect in the signal ratio in the repeat runs, not every such curve was filed as active; the % refers to the signal ratio;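 further: cells stimulated with agonist L165041 at 300 nM final during compound exposure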; further: potency means the concentration at half of the fitted maximal effect)
How it was run: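 Plated HEK293H PPARd-bla cells rested 5 h at 37 C and 5% CO2. Compound, then agonist L165041 at 300 nM final, was added; 17 h at 37 C followed. Substrate loading, 2 h room temperature, fluorescence measured.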

[17] = target: Bile acid receptor (Homo sapiens) (UniProt Q96RI1); assay: qHTS assay to identify small molecule antagonists of the farnesoid-X-receptor (FXR) signaling pathway (AID 743217; active means well fitted inhibition curve with a large enough effect in the signal ratio in the repeat runs, not every such curve was filed as active; the % refers to the signal ratio)
Chain of Bile acid receptor (Homo sapiens) (Q96RI1 whole entry, looked up): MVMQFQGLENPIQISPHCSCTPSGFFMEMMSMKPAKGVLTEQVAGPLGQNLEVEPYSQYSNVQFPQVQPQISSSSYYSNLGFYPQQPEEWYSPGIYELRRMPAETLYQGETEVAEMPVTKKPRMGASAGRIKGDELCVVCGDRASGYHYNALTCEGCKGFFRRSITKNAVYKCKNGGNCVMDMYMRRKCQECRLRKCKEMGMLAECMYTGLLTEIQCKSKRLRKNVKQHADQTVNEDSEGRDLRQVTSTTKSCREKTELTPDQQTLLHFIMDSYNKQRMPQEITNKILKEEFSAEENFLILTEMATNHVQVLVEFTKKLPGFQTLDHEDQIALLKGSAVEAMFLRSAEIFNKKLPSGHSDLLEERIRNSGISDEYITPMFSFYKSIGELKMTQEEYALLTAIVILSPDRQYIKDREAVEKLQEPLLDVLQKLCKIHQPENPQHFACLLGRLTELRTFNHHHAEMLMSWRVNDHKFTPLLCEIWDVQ
How it was run: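 Screen of the Tox21 10K library in quantitative HTS format using FXR-UAS-bla HEK 293T reporter cells. Agonist chenodeoxycholic acid, 50 uM final, added with compounds; 16 h incubation at 37 °C; beta-lactamase FRET fluorescence measured.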

[18] = target: Bile acid receptor (Homo sapiens) (UniProt Q96RI1); assay: qHTS assay to identify small molecule agonists of the farnesoid-X-receptor (FXR) signaling pathway (AID 743220; active means well fitted activation curve with a large enough effect in the signal ratio in the repeat runs, not every such curve was filed as active; the % refers to the signal ratio)
How it was run: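 FXR-UAS-bla HEK 293T cells carrying a UAS-driven beta-lactamase reporter were plated for 5 h at 37C/5% CO2, then exposed to DMSO-dissolved Tox21 10K compounds for 16 h at 37C. A LiveBLAzer B/G FRET substrate was loaded for 2 h at room temperature before fluorescence reading.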

[19] = qHTS assay to identify small molecule agonists of the peroxisome proliferator-activated receptor delta (PPARd) signaling pathway - cell viability counter screen (AID 743211); further: nearly all actives have a fitted effect of over 55% in size
How it was run: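 Read-out: CellTiter-Glo luminescence, 30 min RT, measured in the same wells as the beta-lactamase reporter. Cells: GeneBLAzer PPAR delta UAS-bla HEK293H, 3000 cells/well, compound exposure 17 h at 37C.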

[20] = target: Peroxisome proliferator-activated receptor gamma (Homo sapiens) (UniProt P37231); assay: qHTS assay to identify small molecule antagonists of the peroxisome proliferator-activated receptor gamma (PPARg) signaling pathway (AID 743191; calls by dose curve; further: series mostly up to about 63 µM; nearly all actives have a fitted effect of over 30% in size)
How it was run: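 Beta-lactamase reporter under UAS control in HEK293H PPARg-bla cells; compound treatment 17 h at 37C. Read-out: fluorescence intensity after 1 h room-temperature incubation with LiveBLAzer B/G FRET substrate.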

| Structure (SMILES) | Potency [1] | Potency [2] | Potency [3] | outcome [4] | Potency [5] | Potency [6] | Potency [7] | Potency [8] | Potency [9] | Potency [10] | outcome [11] | Potency [12] | outcome [13] | outcome [14] | Potency [15] | Potency [16] | outcome [17] | outcome [18] | Potency [19] | Potency [20] |
| --- | --- | --- | --- | --- | --- | --- | --- | --- | --- | --- | --- | --- | --- | --- | --- | --- | --- | --- | --- | --- |
| CC(C)[N+](C)(CCC(C(N)=O)(c1ccccc1)c1ccccc1)C(C)C | inactive | inactive | inactive | inactive | inactive | inactive | inactive | inactive | inactive | inactive | – | – | – | – | – | – | – | – | – | – |
| O=C1C2CC=CCC2C(=O)N1SC(Cl)(Cl)Cl (stereo not given) | inactive and 21.3 µM (active) | inactive | inactive and 42.6 µM (active) | inactive | 3.83 µM (active) | inactive and 23.9 µM (active) | inactive | – | – | inactive and 42.9 µM (active) | inactive | inactive and 21.5 µM (active) | inactive | inactive | – | – | – | – | – | – |
| CC(C)(C)c1cc(O)ccc1O | inactive | 26.6 µM (active) [middle of 4 runs] | inactive | inactive | inactive | – | inactive | inactive | – | inactive | inactive | inactive | – | – | 3.86 µM (active) | 54.9 µM (active) | inactive | inactive | – | – |
| COC1=CC(=O)O[C@@H](/C=C/c2ccccc2)C1 | inactive | inactive | inactive | inactive | inactive | inactive | inactive | inactive | inactive | inactive | inactive | inactive | inactive | inactive | – | inactive | inactive | inactive | inactive | – |
| CC(C)[C@]12CC(=O)[C@H](C)[C@H]1C2 | inactive | inactive | inactive | inactive | inactive | inactive | inactive | inactive | – | inactive | inactive | inactive | inactive | inactive | inactive | inactive | inactive | inactive | inactive | – |
| CCOP(=S)(OCC)Oc1ccc(Cl)cc1Cl | inactive | 19.3 µM (active) | inactive | inactive | – | inactive | inactive | inactive | inactive | inactive | inactive | inactive | inactive | inactive | – | inactive | – | – | – | inactive |
| CCCCCCCCBr | inactive | inactive | inactive | inactive | inactive | inactive | inactive | inactive | inactive | inactive | – | inactive | – | inactive | inactive | – | inactive | inactive | – | – |
| C=CC(=O)OCCN(C)C | inactive | inactive | inactive | inactive | inactive | inactive | inactive | inactive | inactive | inactive | inactive | inactive | inactive | – | inactive | inactive | – | – | inactive | – |
| Nc1c(Cl)c(F)nc(OCC(=O)O)c1Cl | inactive | inactive | inactive | inactive | inactive | inactive | inactive | inactive | inactive | inactive | – | – | inactive | inactive | inactive | – | – | – | inactive | – |
| O=C(NC(=O)c1c(F)cccc1F)Nc1cc(Cl)c(F)c(Cl)c1F | inactive | inactive | inactive | inactive | inactive | inactive | inactive | inactive | inactive | inactive | inactive | inactive | – | inactive | – | inactive | – | – | inactive | – |
| O=C(Cl)CCl | inactive | inactive | inactive | inactive | inactive | inactive | inactive | inactive | inactive | inactive | inactive | inactive | – | – | – | inactive | inactive | inactive | inactive | – |
| CCOC(=O)CCl | inactive | inactive | inactive | inactive | inactive | inactive | inactive | inactive | inactive | inactive | inactive | inactive | inactive | inactive | – | inactive | inactive | inactive | inactive | – |
| CC(C)(C1CCC(O)CC1)C1CCC(O)CC1 (stereo not given) | inactive | inactive | inactive | inactive | inactive | inactive | inactive | inactive | inactive | inactive | – | inactive | inactive | inactive | inactive | – | – | – | inactive | – |
| CS(=O)(=O)Cl | inactive | inactive | inactive | inactive | inactive | inactive | inactive | inactive | – | inactive | inactive | inactive | inactive | inactive | inactive | inactive | – | – | inactive | – |
| ClCOCCl | inactive | inactive | inactive | inactive | inactive | inactive | inactive | inactive | – | – | inactive | inactive | – | – | inactive | inactive | inactive | inactive | – | – |
| O=C(O)CBr | inactive | inactive | inactive | inactive | inactive | inactive | inactive | inactive | – | inactive | inactive | inactive | – | inactive | inactive | inactive | – | – | inactive | – |
| CC#Cc1cc(C)nc(Nc2ccccc2)n1 | inactive | 30.6 µM (active) | inactive | inactive | inactive | inactive | inactive | inactive | – | inactive | inactive | – | inactive | inactive | 34.3 µM (active) | inactive | – | – | – | – |
